# From paper PMC4336329 (PLoS ONE, 2015)
# The whole screen tested about 310,000 compounds, of which about 14,000 (4.5%) showed an effect of 50% or more. The effect is printed as a negative number. This is one part of a sample in which strong results are shown more often than they occur.
# Target: human ether-à-go-go-related gene (hERG) potassium channel (human, UniProt Q12809)
# Experiment: primary screen, population patch clamp on CHO cells stably expressing hERG; higher = less effect of the substance
# 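Further: peak tail current of the secondary pulse compared with the same well before compound.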
# human ether-à-go-go-related gene (hERG) potassium channel, sequence (Q12809 whole entry, looked up): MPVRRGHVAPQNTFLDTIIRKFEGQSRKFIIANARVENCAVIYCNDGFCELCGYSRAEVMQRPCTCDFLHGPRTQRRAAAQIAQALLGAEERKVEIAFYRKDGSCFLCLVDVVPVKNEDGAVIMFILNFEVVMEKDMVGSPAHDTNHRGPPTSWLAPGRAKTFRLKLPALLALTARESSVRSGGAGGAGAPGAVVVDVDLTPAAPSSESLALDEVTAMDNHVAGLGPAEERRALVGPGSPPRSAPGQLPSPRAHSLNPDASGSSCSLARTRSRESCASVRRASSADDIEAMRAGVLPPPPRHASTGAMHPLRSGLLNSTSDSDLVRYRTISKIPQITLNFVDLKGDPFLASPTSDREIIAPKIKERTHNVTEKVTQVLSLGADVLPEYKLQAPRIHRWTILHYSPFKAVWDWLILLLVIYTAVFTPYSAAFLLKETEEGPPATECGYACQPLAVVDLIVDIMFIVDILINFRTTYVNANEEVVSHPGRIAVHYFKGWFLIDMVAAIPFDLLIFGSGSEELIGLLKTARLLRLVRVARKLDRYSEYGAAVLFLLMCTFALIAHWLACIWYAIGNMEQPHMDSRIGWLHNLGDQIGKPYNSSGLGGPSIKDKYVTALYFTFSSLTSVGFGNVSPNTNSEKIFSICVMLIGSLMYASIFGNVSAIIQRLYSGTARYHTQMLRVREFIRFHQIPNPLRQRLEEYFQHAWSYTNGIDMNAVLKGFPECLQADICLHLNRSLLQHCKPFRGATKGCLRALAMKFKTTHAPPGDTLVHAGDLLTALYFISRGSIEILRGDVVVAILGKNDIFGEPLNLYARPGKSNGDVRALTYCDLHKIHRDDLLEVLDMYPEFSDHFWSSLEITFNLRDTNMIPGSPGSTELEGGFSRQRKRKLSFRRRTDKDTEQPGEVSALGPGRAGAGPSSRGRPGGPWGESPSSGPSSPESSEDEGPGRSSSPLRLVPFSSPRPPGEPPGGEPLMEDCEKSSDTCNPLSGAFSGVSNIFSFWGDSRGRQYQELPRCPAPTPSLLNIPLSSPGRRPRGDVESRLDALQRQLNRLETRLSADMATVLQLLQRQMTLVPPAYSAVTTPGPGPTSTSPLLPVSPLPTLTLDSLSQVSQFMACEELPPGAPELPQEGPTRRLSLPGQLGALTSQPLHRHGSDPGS
row,SMILES,"hERG current change (%, negative = inhibition) at 10uM [%]"
1,CN(C)S(=O)(=O)c1cccc(-c2csc(=Nc3ccccc3)n2CCCN2CCOCC2)c1,-26.5
2,Cn1c(SCC(=O)NCc2ccccc2)nc2c([nH]c3ccccc32)c1=O,8.94
3,CN(C)C(=O)/C(=C/c1ccc(-c2cccc([N+](=O)[O-])c2)o1)NC(=O)c1ccccc1,-21.3
4,C=CCN1C(=O)C(CC(=O)Nc2ccc(OCCC)cc2)N(CCCN2CCN(Cc3ccccc3)CC2)C1=S (centres unmarked),-38.7
5,CCOc1ccc(/C=N/NC(=O)c2[nH]ncc2Br)c(O)c1,4.05
6,CC1CCN(C(=O)Cn2c(=O)n(Cc3ccc4c(c3)OCO4)c(=O)c3ccccc32)CC1,-18.5
7,CCN1C(c2ccc(F)cc2)=CS/C1=C(\C#N)c1nnc2n1-c1ccccc1SC2,-58.9
8,CCOC(=O)c1cccc(NC(=O)CSc2nnc(-c3ccoc3C)n2CCOC)c1,-19.7
9,O=C1CC[C@H](O)CCN1[C@H](CSc1ccccc1)Cc1ccccc1,-21.7
10,C=C1C[C@@]23CCC4[C@@](C)(CCC[C@@]4(C)C(=O)OC)C2CC[C@]1(OC(C)=O)C3 (some centres unmarked),10.8
11,CN(CCC(=O)Nc1cc(S(=O)(=O)N(C)C)ccc1Cl)CC(=O)Nc1ccc(F)cc1,-50.1
12,COC(=O)c1ccsc1NC(=O)CN1CCN(c2ncccn2)CC1,-1.35
13,CCOC(=O)c1nc(Nc2ccc(C(=O)OC)cc2)c2ccccc2n1,0.323
14,Cc1ccc(S(=O)(=O)c2cc3c(=O)n4ccccc4nc3n(C)c2=N)cc1C,-2.47
15,Cc1c(C(=O)N2CCCCCC2)c(S(=O)(=O)Nc2cccc(F)c2)c(C)n1C,9.56
16,Cc1cc(C(=O)CSc2nc3ccccc3[nH]2)c(C)n1CC1CCCO1 (centres unmarked),-12.5
17,O=C(CSc1nc2ncc(Br)cc2[nH]1)c1ccc([N+](=O)[O-])cc1,-66.9
18,Cc1ccc(OCC(=O)Nc2ccc3c(c2)nc(CCN2CCCCC2)n3C)cc1,-82.3
19,COc1ccc2[nH]c(=O)c(CN(CCO)S(=O)(=O)c3c(C)ccc4nsnc34)cc2c1,-3.86

row,SMILES,"hERG current change (%, negative = inhibition) at 10uM [%]"
1,COc1ccc(OCCCCn2c(CO)nc3ccccc32)cc1,-24.5
2,CCN(CC(=O)Nc1ccc(NC(C)=O)cc1)C(=O)c1cccc(-n2cccc2)c1,0.603
3,CC(NC(=O)COc1ccccc1)C(c1ccccc1)N1CCN(C)CC1 (centres unmarked),-9.29
4,CCN(CC)C(=O)CSc1nnc(-c2ccccc2)c(-c2ccccc2)n1,-20.4
5,O=C1N=C(N2CCOCC2)S/C1=C/c1ccc(-c2ccc(F)cc2)o1,2.43
6,COc1ccc2c(C(=O)c3ccc(C)cc3)n(Cc3ccc(C(N)=O)cc3)[n+]([O-])c2c1,-12.5
7,CCOc1cccc2sc(N(CCN(C)C)C(=O)/C=C/c3cccs3)nc12.Cl,-40.7
8,CCOC(=O)CNC(=O)N(CCOC)CC1CCCN(C2Cc3ccccc3C2)C1 (centres unmarked),-28.5
9,Cc1ccccc1Nc1nc(N)nc(COC(=O)CCS(=O)(=O)c2ccccc2)n1,-14.4
10,Cc1ccc(-n2c(=O)[nH]c3c(C(N)=O)nc(-c4ccc(C)o4)nc32)cc1,14.7
11,COc1ccc(S(=O)(=O)N2CCOC23CCN(S(=O)(=O)c2cc(C)ccc2OC)CC3)cc1,26.8
12,O=C(Nc1ccc2c(c1)OCO2)C(c1ccccc1)N1CCN(C(=O)c2ccco2)CC1 (centres unmarked),-33.2
13,O=C(COc1ccc2cc(Br)ccc2c1)N1CCCC1,-50.1
14,Oc1c(-c2cc(-c3ccco3)[nH]n2)ccc2ccccc12,13.7
15,Cc1nn2cnc3sc4c(c3c2nc1=O)CCCC4,-3.17
16,CCn1cc(CN2CCC(n3nccc3NC(=O)c3ccccc3C)CC2)cn1,-58.2
17,CCCC(=O)N(CCc1ccc(OC)cc1)Cc1nc2ccccc2c(=O)[nH]1,-8.61
18,CCOCCCNC(=O)c1ccc(-n2c(=S)[nH]c3ccccc3c2=O)cc1,10.8
19,[Cl-].c1ccc(C[n+]2cccc3c4ccccc4ccc32)cc1,-15

row,SMILES,"hERG current change (%, negative = inhibition) at 10uM [%]"
1,COCCNC(=O)c1noc2c1CCc1cc(OC)ccc1-2,-6.83
2,O=C(CCCn1c(SCC(=O)NCCc2ccccc2)nc2ccccc2c1=O)NCC1CCCO1 (centres unmarked),-22.8
3,Clc1ccc2c(c1)C(c1ccccc1Cl)=NCc1nnc(N3CCN(CCSc4ccccc4)CC3)n1-2.O.O=C(O)/C=C/C(=O)O,-66.5
4,COc1ccc(NC(=O)CN(C)C(=O)c2cc(S(=O)(=O)N(C)C)ccc2N2CCCC2)cc1,-13.8
5,COc1ccc(CC(=O)Nc2cccc(-c3ccc4nnc(C)n4n3)c2)cc1,-54.1
6,COc1cccc(NC(=O)CSc2nnc(-c3ccoc3C)n2C)c1,4.35
7,Cl.Clc1ccc(OCCCN2CCc3ccccc3C2)c(Br)c1,-34.8
8,CSc1ccc(NC(=O)CC(C)=O)cc1,-21.3
9,CN1C(=O)CC(c2ccccc2)C1=O (centres unmarked),3.18
10,Cc1ccccc1C(=O)Nc1cccc(-c2ccc3nncn3n2)c1,-2.94
11,CCN1CCc2c(sc(N)c2C#N)C1,5.55
12,OCC1(Cc2ccccc2C(F)(F)F)CCN(Cc2cccc3cnccc23)CC1,-11
13,COc1ccc(-c2cc(C)no2)cc1S(=O)(=O)N(C)c1cccc(C)c1,-82.5
14,c1ccc(CN2CCCC3(CCCN(Cc4nc(CC5CC5)no4)C3)C2)cc1 (centres unmarked),-52.1
15,C[C@]12CC[C@@H]3c4ccc(O)cc4[C@@H](O)C[C@H]3[C@@H]1CC[C@@H]2O,10.4
16,O=C(CN1CCN(Cc2ccccc2Cl)CC1)N/N=C/c1cccs1,-20.4
17,Cc1cc(NC(=O)CN2CCC(n3nnc4cc(C(F)(F)F)ccc43)CC2)no1,-50
18,O=C(c1ccc(-c2cccc(Cl)c2)o1)N1CCN(c2ccc([N+](=O)[O-])cc2)CC1,-58.9
